In PubChem BioAssay AID1851 (National Center for Advancing Translational Sciences (NCATS), 2009):
The campaign covered roughly 16,000 compounds. About 4,000 (25%) were called active. Another 26% or so got no clear call; they are omitted. The list is a sample of the results. A number with no mark means an inactive call. Calls come from the whole dose curve; as a rule, active = well fitted curve in the direction sought with a large enough effect; inconclusive = small, poorly fitted or top-dose-only effect, or effect the other way; inactive = no such curve, though single readings can be large or run the other way.

molecular target: Cytochrome P450 2C9 (Homo sapiens) (UniProt P11712); experiment: Cytochrome panel assay with activity outcomes; conditions: recombinant CYP, pro-luciferin dealkylation, luminescence, p450-cyp2c9; series mostly up to 57.1 µM; activity, negative = inhibition: at the top concentration
% is set by controls: 0 for no effect and ±100 for the full control effect.

Sequence of Cytochrome P450 2C9 (Homo sapiens) (P11712 whole entry, looked up): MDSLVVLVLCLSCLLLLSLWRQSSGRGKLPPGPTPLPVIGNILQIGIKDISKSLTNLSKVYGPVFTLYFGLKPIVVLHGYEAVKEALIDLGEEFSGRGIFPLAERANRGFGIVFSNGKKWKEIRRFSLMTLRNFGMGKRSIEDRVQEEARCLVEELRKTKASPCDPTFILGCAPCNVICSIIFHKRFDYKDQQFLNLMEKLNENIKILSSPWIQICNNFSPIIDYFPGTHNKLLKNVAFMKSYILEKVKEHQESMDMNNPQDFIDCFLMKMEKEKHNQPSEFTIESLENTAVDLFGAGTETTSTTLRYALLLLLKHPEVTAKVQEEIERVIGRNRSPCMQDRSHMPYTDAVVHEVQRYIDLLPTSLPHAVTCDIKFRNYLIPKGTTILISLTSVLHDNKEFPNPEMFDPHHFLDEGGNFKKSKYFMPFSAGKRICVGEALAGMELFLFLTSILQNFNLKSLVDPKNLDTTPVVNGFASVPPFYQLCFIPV

Row | SMILES | AC50 | activity, negative = inhibition
1 | O=C(c1cc(C(F)(F)F)cc(C(F)(F)F)c1)N1CCC2(CC1)CN(c1ccncc1)C2 | 3.98 µM (active) | –
2 | O=S1(=O)C=C(Oc2ccc3ccccc3c2)c2ccccc21 | 3.98 µM (active) | –
3 | Cc1ccccc1CN1C2=NCCN2C(=O)C2=C1CCN(Cc1ccccc1)C2 | – | -1.36% [at 11.4 µM]
4 | c1cncc(-c2cncnc2NCc2cccs2)c1 | – | -1.39% [at 2.29 µM]
5 | C[n+]1cc(-c2ccccc2)n2c1CCCCC2 | – | 18.1%
6 | O=C1[C@H]2[C@H]3[C@H](O)[C@H](O)C/C(=N/OCc4ccccc4)[C@H]3CC[C@@H]2C(=O)N1Cc1ccc2c(c1)OCO2 | – | -16.6% [at 11.4 µM]
7 | CCCC[C@@H]1C[C@H]1C(NC(=O)c1ccco1)c1ccc(-c2ccccc2)cc1 (stereo partly drawn) | 3.16 µM (active) | –
8 | O=C(Nc1ccc(OC(=O)c2cccnc2)cc1)c1cccnc1 | – | -16.9%
9 | COc1cccc(CC(C(=O)Nc2cc(C)ccc2C)c2nn[nH]n2)c1OC (stereo not drawn) | – | -15.9%
10 | CCn1c(SCC(=O)Nc2nc3ccc(C)cc3s2)nc2c(c1=O)SC(C)C2 (stereo not drawn) | 3.16 µM (active) | –
11 | O=C(O)c1cc(S(=O)(=O)N2CCCCC2)ccc1F | – | -28%
12 | COc1ccc(-c2nn(-c3ccccc3)cc2/C=N/NC(=O)c2ccc3c(c2)OCO3)cc1 | 3.16 µM (active) | –
13 | O=C(c1c(O)c2ccc(Cl)cc2[nH]c1=O)C1CC1 | – | -5.08%
14 | CCOC(=O)C1CCCN(C(=O)c2cc3nc(-c4ccc5c(c4)OCO5)cc(C(F)(F)F)n3n2)C1 (stereo not drawn) | 6.31 µM (active) | –
15 | CC(=O)OC1CCC(OC(C)=O)c2c1n([O-])c(C)c(C)[n+]2=O (stereo not drawn) | – | -6.01%
16 | COc1ccc(N2C(=O)CSC2c2cccc(F)c2)c(OC)c1 (stereo not drawn) | – | -4.17%
17 | S=C(NCc1ccco1)N1CCN(C(c2ccccc2)c2ccccc2)CC1 | 3.16 µM (active) | –
18 | N[C@H](C(=O)O)c1ccc(O)c(C(=O)O)c1 | – | 7.54%
19 | CN[C@]1(C)[C@@H]2CC[C@@H](C2)C1(C)C | – | -5.04%
20 | COC(=O)[C@@]1(Cc2ccc(OC)cc2)[C@H]2c3cc(C(=O)N4CCCC4)n(Cc4cc(F)cc5c4OCOC5)c3C[C@H]2CN1C(=O)c1ccccc1 | 6.31 µM (active) | –
21 | O=C(O)CN(CCOCCOCCN(CC(=O)O)CC(=O)O)CC(=O)O | – | 6.97%
22 | CC(Sc1nnc(Cc2cccs2)n1C1CCCCC1)C(N)=O (stereo not drawn) | – | -26.6%
23 | CC/C(=N/Nc1ccccc1)c1cnnc(SC)n1 | 0.891 µM (active) | –
24 | O=C(CN1CCN(CC(=O)Nc2ccccc2Cl)CC1)Nc1ccc2c(c1)OCCO2 | 4.47 µM (active) | –

Row | SMILES | AC50 | activity, negative = inhibition
25 | C=C1C=C(Br)C2(OCCCO2)[C@H]2OC12 (stereo partly drawn) | – | 13.6% [at 11.4 µM]
26 | Cn1c(=O)n(CCC(=O)O)c2ccccc21 | – | 23.1%
27 | Cc1ccccc1C(=O)c1cccn1CC(=O)NCc1ccco1 | – | -24.1%
28 | O=c1c2c(n3cnnc3n1-c1ccccc1)-c1ccccc1CC21CCCCC1 | – | -19.1%
29 | CCC(=O)N1CCN(C(=O)c2ccccc2)CC1 | – | 7.52%
30 | N=C(N)SCc1nc2ccccc2c(=O)n1-c1ccccc1Cl | 3.16 µM (active) | –
31 | CN(C)CCNC(=O)C(C(=O)c1ccc(F)cc1)n1ccccc1=O (stereo not drawn) | – | -16.9%
32 | CC1(C)SC(=S)N(NC(=O)Nc2ccccc2)C1N(O)C(=O)Nc1ccccc1 (stereo not drawn) | 10 µM (active) | –
33 | Cn1cc(-c2nc3cnc(N4CCNCC4)nc3n(Cc3ccc(F)cc3)c2=O)c2ccccc21 | 10 µM (active) | –
34 | O=C(c1cnccn1)N1CCC2(CC1)CCN(C(c1ccccc1)c1ccccc1)CC2 | – | 4.12%
35 | Clc1ccc(CC[C@H](Cn2ccnc2)Sc2c(Cl)cccc2Cl)cc1 | 0.0126 µM (active) | –
36 | C=CCSc1nnc(-c2cc3c(-c4ccccc4)nn(C)c3s2)n1C | 14.1 µM (active) | –
37 | CSc1nc(NC2CCCC2)c([N+](=O)[O-])c(NC2CCCC2)n1 | 2 µM (active) | –
38 | Cn1c(CCNC(=O)c2ccccc2Cl)n[nH]c1=S | – | -15.2%
39 | Cc1c(NC(=O)NC(C)N2C(=O)C3C4C=CC(C4)C3C2=O)c(=O)n(-c2ccccc2)n1C (stereo not drawn) | – | -13.6%
40 | CC(C)=C[C@H]1[C@@H](COC(=O)c2ccccc2Cl)C1(C)C | – | -5.63% [at 11.4 µM]
41 | O=C(O)[C@@H](O)[C@@H](O)[C@H](O)[C@H](O)CO | – | 0.915% [at 11.4 µM]
42 | Cn1cc(-c2nc3cnc(N4CCOCC4)nc3n(CCC#N)c2=O)c2ccccc21 | – | 9.88%
43 | O=C1CC(c2ccc(F)cc2)Cc2nc(NCC3CCCO3)ncc21 (stereo not drawn) | 12.6 µM (active) | –
44 | COCCN=C1Sc2nc3c(C)cccc3cc2CN1Cc1ccco1 | 4.47 µM (active) | –
45 | Cc1cccc(CNc2ncncc2-c2ccc3c(c2)OCO3)c1 | – | -20.1% [at 2.29 µM]
46 | CCO/C([O-])=N/c1c[n+](N2CCOCC2)no1 | – | 4.62% [at 25.6 µM]
47 | Oc1ccccc1C1Nc2cccc3cccc(c23)N1 | 8.91 µM (active) | –
48 | CCN1CCN(c2nc(-c3ccccn3)nc3ccccc23)CC1 | – | -23.3%
